MmCpn inh: Inhibitors of TCP-1 ring complex (TRiC) of Methanococcus maripaludis (MmCpn): qHTS; purified Mm-Cpn ATPase, ADP Transcreener TR-FRET; AID 504842, 2011; Potency, µM (top dose mostly 76.9 µM), usual class: inhibitors; Chaperonin Mm-Cpn (Methanococcus maripaludis); 0.031% of 330,000 active; also: nearly all actives have a fitted effect of over 80% in size
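ATPase turnover read by TR-FRET ADP competition (Eu cryptate antibody/ADP-d2, 665/590 nm): 10uM ATP final, 25nM Mm-CPN final, 30 min 37degC after 10-min compound preincubation, pH 7.4 Tris/KCl/MgCl2/DTT buffer.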
ClpP mod: qHTS Assay for Activators of ClpP. ATP-dependent Clp protease proteolytic subunit (Bacillus subtilis (strain 168)), P80244. purified B. subtilis ClpP, FRET peptide cleavage, 20 min. Potency, µM (highest dose often 57.5 µM). 1.9% of 340,000 active. AID 651965, 2013; active = well fitted falling curve with a large enough effect; inconclusive = small, poorly fitted or top-dose-only effect; inactive = no such curve, though single readings can be large or run the other way; also: the source files actives as falling curves though it sought activators and does not explain the sign; nearly all actives have a fitted effect of over 65% in size
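Buffer: 100 mM Tris/HCl pH8, 100 mM KCl, 0.05% low protease BSA, 2.5% glycerol, 0.01% Tween-20. ClpP 10 microg/mL final; 20 min RT; delta FRET normalized to ADEP and DMSO controls.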
a7 integrin act: qHTS for Activators of Integrin-Mediated Alleviation for Muscular Dystrophy; alpha7betagal myoblasts, beta-gal FDG fluorescence, 48 h; Potency, µM (titrated, usually from 38.3 µM), hits mostly activators; 0.064% of 350,000 active; also: nearly all actives have a fitted effect of over 60% in size
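Alpha7betagal+/- myoblasts (passage 13) were plated 16-24 hr, then exposed to compounds (1:260 dilution of DMSO stock) for 48 hours at 37C. After MPER lysis, β-galactosidase reporter activity was read as FDG fluorescence (ex 480/em 540) after 30 minutes.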
p53 reactivator: qHTS assay for re-activators of p53 using a Luc reporter. H1299 p53-A138V BP100-luciferase reporter, luminescence, 24 h. Potency, µM (series often up to 92.2 µM), usual class: activators. 0.063% of 320,000 active. AID 504706, 2011; also: nearly all actives have a fitted effect of over 45% in size
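p53-null H1299 cells stably carrying temperature-sensitive p53-A138V and a BP100-luciferase reporter were pinned with compounds (4-point, 1:5 series) and held 24 hrs at 37 deg C. Luminescence was read 10 min after detection reagent.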
Eya2 phos inh: qHTS Assay for Inhibitors of the Phosphatase Activity of Eya2; Protein phosphatase EYA2 (Homo sapiens), O00167; recombinant Eya2, OMFP fluorescence dephosphorylation (OMFP is methylfluorescein phosphate); Potency, µM (highest dose often 76.9 µM), usual class: inhibitors; 0.006% of 330,000 active; AID 488837, 2010
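Eya2 (0.2 uM) preincubated 10 min at ambient with compound, then OMFP substrate added at 50 uM; 10 min reaction in 50 mM HEPES pH 7.5, 50 mM NaCl, 5 uM MgCl2, 0.05% BSA, 1 mM DTT. Fluorescence read at Ex 485/Em 525 nm.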
USP2a block: qHTS Assay for Inhibitors of Ubiquitin-specific Protease USP2a Using CHOP2 as the Reporter | Ubiquitin carboxyl-terminal hydrolase 2 (Homo sapiens), O75604 | USP2 core, Ub-CHOP2 coupled fluorogenic reporter, 485/531 | Potency, µM (series often up to 38.3 µM), most hits filed as inhibitors | 0.01% of 330,000 active
Target sequence (O75604 whole entry, looked up): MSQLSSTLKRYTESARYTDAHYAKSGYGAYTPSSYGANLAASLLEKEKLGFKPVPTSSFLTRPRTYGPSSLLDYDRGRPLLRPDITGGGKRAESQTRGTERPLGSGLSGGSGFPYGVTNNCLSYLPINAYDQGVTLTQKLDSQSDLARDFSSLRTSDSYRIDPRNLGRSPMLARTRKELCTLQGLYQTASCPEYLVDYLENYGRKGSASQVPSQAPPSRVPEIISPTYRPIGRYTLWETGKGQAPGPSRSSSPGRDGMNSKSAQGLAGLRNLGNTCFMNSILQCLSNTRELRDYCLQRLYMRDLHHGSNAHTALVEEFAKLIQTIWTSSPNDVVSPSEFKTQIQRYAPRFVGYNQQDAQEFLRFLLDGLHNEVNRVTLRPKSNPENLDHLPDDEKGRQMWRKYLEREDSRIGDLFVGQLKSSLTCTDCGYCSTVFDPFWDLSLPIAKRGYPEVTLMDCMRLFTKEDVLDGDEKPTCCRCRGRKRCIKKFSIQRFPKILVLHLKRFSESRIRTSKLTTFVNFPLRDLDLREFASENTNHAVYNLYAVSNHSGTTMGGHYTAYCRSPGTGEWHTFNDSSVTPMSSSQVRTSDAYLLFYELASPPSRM
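USP2 core (10nM final) preincubated 30min RT with compound in 20mM Tris-HCl pH 8.0, 2mM CaCl2, 2mM beta-mercaptoethanol, 0.05% CHAPS; 25nM Ub-CHOP2 plus 25nM reporter substrate added, fluorescence (Ex485/Em531) read after 60min.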
Numbers stand for hits. This excerpt belongs to a sample that is enriched for hits. Unless noted, calls follow the shape of the dose curve; as a rule, active = well fitted curve in the direction sought with a large enough effect; inconclusive = small, poorly fitted or top-dose-only effect, or another doubt; inactive = no such curve, though single readings can be large; an effect the other way counts as inactive or inconclusive.

Screening O=C(CCS(=O)(=O)c1nc(-c2cccs2)cc(C(F)(F)F)n1)Nc1ccc(F)c(Cl)c1 returned ClpP mod 22.4µM.
For CCCC(C(=O)NC1CCCCC1)N(Cc1ccco1)C(=O)CNS(=O)(=O)c1ccccc1 (centres undefined) the results were MmCpn inh inactive, ClpP mod inactive, a7 integrin act inactive, p53 reactivator inactive, Eya2 phos inh inactive and USP2a block inactive.
`COc1cc(NC(=O)CSc2nc(C)c(C(=O)Nc3ccccc3)c(-c3ccc(OC)c(OC)c3)c2C#N)c(OC)cc1Cl` gave ClpP mod inactive.
`O=C(c1ccc(Cl)c(S(=O)(=O)N2CCOCC2)c1)N(Cc1nnc(-c2ccccc2Cl)o1)C1CC1` gave MmCpn inh inactive, ClpP mod 22.4µM, a7 integrin act inactive, p53 reactivator inactive, Eya2 phos inh inactive and USP2a block inactive.
Screening CCCNC(=O)Cn1c(SCc2ccccc2C)nc2ccncc21 returned ClpP mod inactive.
For Cc1nn2c(C(F)(F)F)cc(-c3ccc(OC(C)C)cc3)nc2c1C#N the results were ClpP mod 5.01µM.
O=C(CNC(=O)c1ccccc1F)N/N=C/c1cc(Br)ccc1OCc1ccccc1 was read as MmCpn inh inactive, ClpP mod inactive, a7 integrin act inactive, p53 reactivator inactive, Eya2 phos inh inactive and USP2a block inactive.
`COc1ccc2oc(-c3ccccc3)c(C(=O)O)c2c1` gave MmCpn inh inactive, ClpP mod inactive, a7 integrin act inactive, p53 reactivator inactive, Eya2 phos inh inactive and USP2a block inactive.
For Cc1ccc(NC(=O)COc2ccccc2CNC(C)(C)CC(C)(C)C)cc1 the results were MmCpn inh inactive, ClpP mod inactive, a7 integrin act 14µM, p53 reactivator inactive, Eya2 phos inh inactive and USP2a block inactive.
`Cc1ccc(S(=O)(=O)c2c(N)n(Cc3ccco3)c3nc4ccccc4nc23)cc1` gave MmCpn inh inconclusive, ClpP mod 14µM, a7 integrin act inactive, p53 reactivator inactive, Eya2 phos inh inactive and USP2a block inactive.
Screening CC1CCCCN1C(=S)Nc1ccc2nc3n(c(=O)c2c1)CCCCC3 (centres undefined) returned MmCpn inh inactive, ClpP mod 28.2µM, a7 integrin act inactive, p53 reactivator inactive, Eya2 phos inh inactive and USP2a block inactive.
CCOc1ccc(-n2cc(-c3ccccc3)c3c(NCc4ccccc4)ncnc32)cc1 was read as ClpP mod inactive.
`COC(=O)COc1cc(OCC(=O)OC)c2c(C)c(Cl)c(=O)oc2c1` gave MmCpn inh inactive, ClpP mod 14.1µM, a7 integrin act inactive, p53 reactivator inactive, Eya2 phos inh inactive and USP2a block inactive.
`CCCC(=O)NC(=S)Nc1ccccc1F` gave MmCpn inh inactive, ClpP mod inactive, a7 integrin act inactive, p53 reactivator inactive, Eya2 phos inh inactive and USP2a block inactive.
`O=c1cc(-c2ccccc2)nc2cc(-c3ccc(Br)cc3)[nH]n12` gave MmCpn inh inactive, ClpP mod inconclusive, a7 integrin act inactive, p53 reactivator inactive, Eya2 phos inh inactive and USP2a block inactive.
Screening COc1ccc(S(=O)(=O)NNC(=O)c2cc3c4ccccc4n(C)c3s2)cc1 returned MmCpn inh inactive, ClpP mod 35µM, a7 integrin act inactive, p53 reactivator inactive, Eya2 phos inh inactive and USP2a block inactive.
For O=C(Nc1ccccc1C(=O)O)c1ncn[nH]1 the results were MmCpn inh inactive, ClpP mod 28µM, a7 integrin act inactive, p53 reactivator inactive, Eya2 phos inh inactive and USP2a block inactive.

High-throughput results: PubChem BioAssay, National Center for Advancing Translational Sciences (NCATS)
